Measured values published in PubChem BioAssay (Tox21).
Records with an inconclusive call do not appear. The source made the active and inactive calls. Unless noted, calls follow the shape of the full dose curve.

Tests used:
[1] = Nuclear factor erythroid 2-related factor 2/antioxidant responsive element (Nrf2/ARE) small molecule agonists: qHTS cell viability counter screen in human keratinocytes (AID 1919968; active = well fitted curve in the direction sought with a large enough effect in the repeat runs; an effect the other way counts as inactive or inconclusive; also: nearly all actives have a fitted effect of over 55% in size; also: potency is read from the fitted curve at half-maximal effect)
In short: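 Stably transfected HaCaT (KeratinoSens), 1,500/well. Test agents in DMSO were applied for 23 h, 37 C/5% CO2. CellTiter-Fluor was incubated 1 h before the fluorescence read.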

[2] = Nuclear factor erythroid 2-related factor 2/antioxidant responsive element (Nrf2/ARE) small molecule agonists: luciferase reporter gene qHTS assay in human keratinocytes (AID 1919969); also: nearly all actives have a fitted effect of over 35% in size
[3] = biological target: Gonadotropin-releasing hormone receptor (Homo sapiens) (UniProt P30968); assay: Human gonadotropin-releasing hormone receptor (GnRHR) small molecule agonists, calcium flux assay in GnRHR-HEK293 cells (AID 1920063); also: nearly all actives have a fitted effect of over 35% in size
In short: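 Stable human GnRHR HEK293 line. 18 h plating, then calcium dye for 1 h at 37 C. Agonist-mode compound addition from DMSO stocks; fluorescence monitored 3 min.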

[4] = biological target: KiSS-1 receptor (Homo sapiens) (UniProt Q969F8); assay: Human kisspeptin (KISS1R) small molecule agonists, calcium flux assay in KISS1R-HEK293 cells (AID 1920064; active = well fitted curve in the direction sought with a large enough effect in the repeat runs; an effect the other way counts as inactive or inconclusive)
In short: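 After overnight (18 h) culture at 37 C/5% CO2, human KISS1R-HEK293 cells received calcium dye for 1 h, then test compound; emission at 540 nm (excitation 480 nm) was tracked for 3 min.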

[5] = G protein-coupled receptor (GPCR) small molecule agonists, calcium flux assay: HEK293 wild type cell line counter screen (AID 1920065)
In short: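 Following 18 h incubation at 37 C/5% CO2, plates got calcium dye for 1 h; compounds, ATP or DMSO were then pinned in and fluorescence followed kinetically (480/540 nm).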

[6] = p53 small molecule agonists, cell-based qHTS assay with human liver microsomes (AID 1963577);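 also: p53 response element beta-lactamase reporter cells with liver microsomes plus NADPH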
In short: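 p53RE-bla cells; 5 h settle, 37 C/5% CO2; cpd + HLM 0.5 mg/mL + NADPH 0.5 mg/mL (final); 16 h 37 C; LiveBLAzer 2 h RT dark; fluorescence readout.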

[7] = p53 small molecule agonists, cell-based qHTS assay with rat liver microsomes (AID 1963578)
In short: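 Rat liver microsome activation: microsomes 0.5 mg/mL, NADPH 0.5 mg/mL final; p53RE-bla cells, 16 h 37 C; LiveBLAzer readout, 2 h RT dark.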

[8] = p53 small molecule agonists, cell-based qHTS assay with human liver microsomes: qHTS cell viability counter screen (AID 1963579); also: nearly all actives have a fitted effect of over 45% in size
In short: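 Luminescent CellTiter-Glo read-out, 30 min at room temperature, gauged cytotoxicity in p53RE-bla cells exposed 16 h at 37 C to DMSO-dissolved compounds with metabolic activation by human liver microsomes and NADPH, each 0.5 mg/mL final.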

[9] = p53 small molecule agonists, cell-based qHTS assay with rat liver microsomes: qHTS cell viability counter screen (AID 1963580); also: nearly all actives have a fitted effect of over 45% in size
In short: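 After the beta-lactamase ratio was read, CellTiter-Glo was added to the same wells and luminescence measured at 30 min; cells had been treated 16 h at 37 C with compounds, rat liver microsomes and NADPH (0.5 mg/mL final each).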

[10] = p53 small molecule agonists, cell-based qHTS assay: qHTS cell viability counter screen (AID 1963581); also: nearly all actives have a fitted effect of over 45% in size
In short: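 qHTS counter screen: 16 h compound exposure at 37 C of p53RE-bla HCT-116 cells (4,000 per well, seeded 5 h prior), cell viability by ATP luminescence.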

[11] = p53 small molecule agonists, cell-based qHTS assay (AID 1963582; active = well fitted activation curve with a large enough effect in the signal ratio in the repeat runs, not every such curve was filed as active; the % refers to the signal ratio)
In short: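 Measured: fluorescence from cleaved LiveBLAzer substrate. System: p53RE-bla cells, 16 h compound treatment at 37 C, 2 h substrate step at room temperature.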

[12] = biological target: 5-hydroxytryptamine receptor 2A (Homo sapiens) (UniProt P28223); assay: 5-hydroxytryptamine receptor 2A (HTR2A) small molecule antagonists, cell-based qHTS assay (AID 1963586); also: nearly all actives have a fitted effect of over 45% in size
In short: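 CHO cells stably expressing human HTR2A were plated for 18 h at 37 C, then loaded with calcium dye for 1 h. Compounds were preincubated 5 min at room temperature before DOI (4 nM solution) was added. Kinetic fluorescence was read for 3 min.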

[13] = biological target: 5-hydroxytryptamine receptor 2A (Homo sapiens) (UniProt P28223); assay: 5-hydroxytryptamine receptor 2A (HTR2A) small molecule agonists, cell-based qHTS assay (AID 1963587); also: nearly all actives have a fitted effect of over 30% in size
In short: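 CHO cells stably expressing human HTR2A, plated 18 h, loaded with calcium dye 1 h at 37 C. Agonist mode: compounds added and intracellular calcium fluorescence recorded kinetically for 2 min at 1 sec intervals.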

[14] = cAMP Responsive Elements (CRE) small molecule agonists, cell-based qHTS assay (AID 1963590)
In short: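 Test agents in DMSO were incubated 3 h at 37 C/5% CO2 with CRE-bla HEK 293T cells seeded 18 h earlier; LiveBLAzer B/G FRET substrate was added and read after 2 h at room temperature.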

[15] = cAMP Responsive Elements (CRE) small molecule antagonists, cell-based qHTS assay (AID 1963591; active = well fitted inhibition curve with a large enough effect in the signal ratio in the repeat runs, not every such curve was filed as active; the % refers to the signal ratio)
In short: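 Reporter line CRE-bla HEK 293T in dialyzed-FBS DMEM; cells preincubated 18 h, treated 3 h with compound plus NKH477 (0.25 uM final); LiveBLAzer FRET, 2 h RT.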

[16] = biological target: Beta-2 adrenergic receptor (Homo sapiens) (UniProt P07550); assay: Adrenergic beta2 receptor (ADRB2) small molecule antagonists, cell-based qHTS assay (AID 1963592); also: series mostly up to about 92 µM; nearly all actives have a fitted effect of over 50% in size
In short: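 Assay format: CHO-ADRB2 cells, 18-20hr seeding at 37C/5% CO2, then compound plus 1nM isoproterenol agonist mix for 0.5hr RT. Homogeneous time-resolved fluorescence cAMP detection after 1hr, expressed as 665/615 nm ratio.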

[17] = biological target: D(2) dopamine receptor (Homo sapiens) (UniProt P14416); assay: Dopamine D2 receptor (DRD2) small molecule agonists, cell-based qHTS assay (AID 1963594); also: nearly all actives have a fitted effect of over 35% in size
In short: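 HEK293 cells stably expressing human DRD2, pre-treated with PDE inhibitor Ro20-1724 (0.1 mM final) and compound 10 min at room temperature, then stimulated with NKH477 (200nM […]) for 30 min. cAMP read by HTRF (665/620 nm).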

[18] = biological target: D(2) dopamine receptor (Homo sapiens) (UniProt P14416); assay: Dopamine D2 receptor (DRD2) small molecule antagonists, cell-based qHTS assay (AID 1963595; active = well fitted inhibition curve with a large enough effect in the signal ratio in the repeat runs, with a control signal flat; the % refers to the signal ratio)
In short: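 Antagonist mode in DRD2-HEK293 cells: after compound addition with 0.1 mM Ro20-1724, cells received quinpirole (12 nM) and NKH477 (200 nM) for 30 min at room temperature; HTRF cAMP read after 1 h detection.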

[19] = biological target: Muscarinic acetylcholine receptor M1 (Homo sapiens) (UniProt P11229); assay: Cholinergic receptor muscarinic 1 (CHRM1) small molecule agonists, cell-based qHTS assay (AID 1963589); also: nearly all actives have a fitted effect of over 35% in size
In short: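 Kinetic fluorescence (1 s intervals) of calcium-sensitive dye in human M1 CHO cells after compound addition; cells pre-incubated 18 h at 37 C/5% CO2 and dye-loaded 1 h.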

[20] = biological target: Muscarinic acetylcholine receptor M1 (Homo sapiens) (UniProt P11229); assay: Cholinergic receptor muscarinic 1 (CHRM1) small molecule antagonists, cell-based qHTS assay (AID 1963588); also: nearly all actives have a fitted effect of over 40% in size
In short: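 Compounds were tested at 15 concentrations in three independent runs. Dye-loaded CHRM1-CHO cells were exposed 5 min at room temperature before stimulation by acetylcholine added at 50nM. Intracellular calcium was read kinetically on FDSS for 3 min.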

Measured: Potency

Chain of Gonadotropin-releasing hormone receptor (Homo sapiens) (P30968 whole entry, looked up): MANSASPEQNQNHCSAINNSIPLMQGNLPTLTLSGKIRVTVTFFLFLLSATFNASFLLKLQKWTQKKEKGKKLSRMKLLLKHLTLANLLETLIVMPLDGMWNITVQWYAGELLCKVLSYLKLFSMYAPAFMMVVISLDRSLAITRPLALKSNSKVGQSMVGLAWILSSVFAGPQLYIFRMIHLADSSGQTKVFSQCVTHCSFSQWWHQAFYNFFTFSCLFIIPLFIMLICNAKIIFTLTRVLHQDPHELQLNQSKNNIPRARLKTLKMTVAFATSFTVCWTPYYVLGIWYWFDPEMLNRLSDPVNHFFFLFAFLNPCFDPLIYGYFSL
Chain of Muscarinic acetylcholine receptor M1 (Homo sapiens) (P11229 whole entry, looked up): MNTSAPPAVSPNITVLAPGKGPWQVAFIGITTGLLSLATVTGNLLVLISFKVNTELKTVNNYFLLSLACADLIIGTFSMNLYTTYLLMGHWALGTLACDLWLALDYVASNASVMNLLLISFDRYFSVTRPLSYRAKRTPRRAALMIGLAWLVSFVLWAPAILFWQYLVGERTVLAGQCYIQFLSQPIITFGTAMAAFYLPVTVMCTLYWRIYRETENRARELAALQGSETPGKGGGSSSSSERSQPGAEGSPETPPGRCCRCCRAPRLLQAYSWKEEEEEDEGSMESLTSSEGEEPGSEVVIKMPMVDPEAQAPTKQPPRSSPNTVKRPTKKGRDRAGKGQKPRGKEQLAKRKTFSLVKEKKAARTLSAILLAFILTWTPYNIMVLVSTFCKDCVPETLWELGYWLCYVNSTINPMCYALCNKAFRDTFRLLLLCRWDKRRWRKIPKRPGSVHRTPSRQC
Chain of KiSS-1 receptor (Homo sapiens) (Q969F8 whole entry, looked up): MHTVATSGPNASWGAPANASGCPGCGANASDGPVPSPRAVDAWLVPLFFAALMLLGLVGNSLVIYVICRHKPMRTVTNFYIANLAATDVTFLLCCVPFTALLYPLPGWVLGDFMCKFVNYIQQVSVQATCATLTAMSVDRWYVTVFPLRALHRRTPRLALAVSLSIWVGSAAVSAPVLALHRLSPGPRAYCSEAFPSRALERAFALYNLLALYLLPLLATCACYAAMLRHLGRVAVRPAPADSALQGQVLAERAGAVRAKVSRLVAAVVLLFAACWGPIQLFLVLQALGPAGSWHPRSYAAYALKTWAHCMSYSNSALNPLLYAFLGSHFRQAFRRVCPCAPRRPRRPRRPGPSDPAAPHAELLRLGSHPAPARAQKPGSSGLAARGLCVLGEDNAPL
Chain of 5-hydroxytryptamine receptor 2A (Homo sapiens) (P28223 whole entry, looked up): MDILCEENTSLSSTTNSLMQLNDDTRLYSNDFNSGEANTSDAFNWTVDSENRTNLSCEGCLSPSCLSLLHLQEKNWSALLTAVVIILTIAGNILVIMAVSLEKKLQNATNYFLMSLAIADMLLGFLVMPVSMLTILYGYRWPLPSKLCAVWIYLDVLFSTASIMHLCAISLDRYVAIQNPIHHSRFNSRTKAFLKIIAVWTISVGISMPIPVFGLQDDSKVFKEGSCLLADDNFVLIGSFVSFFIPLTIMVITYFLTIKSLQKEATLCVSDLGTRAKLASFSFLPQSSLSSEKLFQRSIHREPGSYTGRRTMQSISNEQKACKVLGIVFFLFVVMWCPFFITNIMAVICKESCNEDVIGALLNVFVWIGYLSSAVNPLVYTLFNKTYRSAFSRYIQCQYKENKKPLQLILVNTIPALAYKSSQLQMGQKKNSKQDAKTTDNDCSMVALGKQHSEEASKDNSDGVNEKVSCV
Chain of D(2) dopamine receptor (Homo sapiens) (P14416 whole entry, looked up): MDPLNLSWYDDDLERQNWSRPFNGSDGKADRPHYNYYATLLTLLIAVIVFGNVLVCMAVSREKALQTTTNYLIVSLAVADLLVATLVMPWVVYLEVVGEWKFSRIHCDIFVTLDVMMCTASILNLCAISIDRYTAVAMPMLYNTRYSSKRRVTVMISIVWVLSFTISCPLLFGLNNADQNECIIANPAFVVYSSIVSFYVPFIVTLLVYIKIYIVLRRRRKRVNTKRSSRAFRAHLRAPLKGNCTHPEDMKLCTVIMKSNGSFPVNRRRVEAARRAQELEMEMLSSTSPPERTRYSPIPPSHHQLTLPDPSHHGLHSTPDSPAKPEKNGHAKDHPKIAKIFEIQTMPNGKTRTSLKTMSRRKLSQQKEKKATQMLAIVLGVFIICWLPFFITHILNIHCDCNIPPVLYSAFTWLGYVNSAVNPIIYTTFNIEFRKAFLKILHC
Chain of Beta-2 adrenergic receptor (Homo sapiens) (P07550 whole entry, looked up): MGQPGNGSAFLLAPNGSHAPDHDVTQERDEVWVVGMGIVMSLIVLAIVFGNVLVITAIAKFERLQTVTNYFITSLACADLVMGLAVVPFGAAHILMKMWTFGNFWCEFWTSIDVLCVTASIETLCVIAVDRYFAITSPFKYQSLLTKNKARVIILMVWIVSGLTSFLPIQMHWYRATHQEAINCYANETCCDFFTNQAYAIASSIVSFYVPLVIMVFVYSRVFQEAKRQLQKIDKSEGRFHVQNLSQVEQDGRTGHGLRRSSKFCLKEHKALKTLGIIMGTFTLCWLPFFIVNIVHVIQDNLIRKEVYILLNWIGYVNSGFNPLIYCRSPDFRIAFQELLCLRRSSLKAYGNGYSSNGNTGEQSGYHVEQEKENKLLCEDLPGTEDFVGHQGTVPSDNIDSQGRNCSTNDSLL

CC(C)C(=O)OCC(C)(C)C(O)C(C)C (centres undefined)
not listed: [19] | [20]
inactive: all other assays above

CC(CNC1CCCCC1)OC(=O)c1ccccc1 (centres undefined)
not listed: [20]
inactive: all other assays above

O=C(Nc1ccc2c(O)c(N=Nc3ccc(N=Nc4ccc(S(=O)(=O)O)cc4)cc3)c(S(=O)(=O)O)cc2c1)c1ccccc1
active: [1] 30.6 µM
not listed: [15] | [20]
inactive: all other assays above

CC(C)=CCOC(=O)c1ccccc1
not listed: [15] | [20]
inactive: all other assays above

Cc1cc(O)c(C)c(C)c1O
not listed: [16] | [20]
inactive: all other assays above

CCCCc1ccc2c(n1)[C@@H](c1ccc(OC)cc1C[C@H](C)C(=O)O)[C@H](C(=O)O)[C@H]2c1ccc2c(c1)OCO2
not listed: [14] | [15] | [20]
inactive: all other assays above

Clc1cc(Cl)cc(Cl)c1
not listed: [12] | [17] | [18]
inactive: all other assays above

CC(=O)C=O
not listed: [13]
inactive: all other assays above
